Screens from PubChem BioAssay.
KB-3-1 cytotox – qHTS assay for MDR1-selective chemotherapeutics: Primary screen using the parental adenocarcinoma cell KB-3-1; KB-3-1 viability, CellTiter-Glo ATP luminescence, 72 h; Potency, µM (highest dose often 46.1 µM), hits mostly cytotoxic; 1.4% of 400,000 active; note: nearly all actives have a fitted effect of over 60% in size
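72 h, 37 °C compound treatment of KB-3-1 parental cells; CellTiter-Glo added, 10 min, luminescence read. Data corrected against DMSO-only plates and normalized before curve fitting.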
TSG101-PTAP inh – qHTS Assay for Iinhibitors of HIV-1 Budding by Blocking the Interaction of PTAP/TSG101; Tumor susceptibility gene 101 protein (Homo sapiens), Q99816; Fluorescence polarization, FITC-PTAP peptide / Tsg101 binding; Potency, µM (titrated, usually from 115 µM), most hits filed as inhibitors; 340,000 tested, under 10 active; active = well fitted inhibition curve with a large enough effect in the main read-out, with a control signal flat, not every such curve was filed as active; inconclusive = small, poorly fitted or top-dose-only effect, or effect the other way, or a change in a side signal; inactive = no such curve, though single readings can be large or run the other way
Target sequence (Q99816 whole entry, looked up): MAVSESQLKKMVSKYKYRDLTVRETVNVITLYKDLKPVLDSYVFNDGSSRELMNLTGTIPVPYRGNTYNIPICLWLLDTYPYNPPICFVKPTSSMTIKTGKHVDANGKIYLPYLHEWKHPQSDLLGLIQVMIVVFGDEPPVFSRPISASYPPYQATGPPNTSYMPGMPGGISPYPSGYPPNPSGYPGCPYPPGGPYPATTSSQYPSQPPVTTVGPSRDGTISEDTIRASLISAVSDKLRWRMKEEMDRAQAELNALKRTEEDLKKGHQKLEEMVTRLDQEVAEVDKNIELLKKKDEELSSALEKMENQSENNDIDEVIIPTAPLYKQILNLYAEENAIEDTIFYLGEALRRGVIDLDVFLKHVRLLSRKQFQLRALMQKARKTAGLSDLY
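Fluorescence anisotropy tracks displacement of a FITC-tagged PTAP peptide (50 nM) from the Tsg101 binding domain (10 uM), following a 20 min room-temperature incubation at pH 7.5.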
SW480 rereplic – A quantitative high throughput screen for small molecules that induce DNA re-replication in SW480 colon adenocarcinoma cells. SW480 DNA re-replication, Hoechst DNA content imaging, 48 h. Potency, µM (highest dose often 46.1 µM), actives largely listed as activators. 1.8% of 340,000 active. AID 624297, 2012; note: nearly all actives have a fitted effect of over 55% in size
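Treated cells incubate 48 hr (37 C, 5% CO2), are stained 40 min with Hoechst, and nuclear fluorescence is enumerated; a rise in nuclei with high DNA signal marks re-replication.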
MCF10A rerep – A quantitative high throughput screen for small molecules that induce DNA re-replication in MCF 10a normal breast cells | AID 624296, 2012 | MCF 10A DNA re-replication, Hoechst nuclear intensity, 48 h | 2.9% of 350,000 active | Potency, µM (doses to about 46.1 µM), actives largely listed as activators; note: nearly all actives have a fitted effect of over 50% in size
PINK1 modulator – A Quantitative High throughput Screen to Identify Chemical Modulators of PINK1 Expression; PINK1 immunofluorescence, high-content cytometry, 24 h; Potency, µM (titrated, usually from 76.6 µM), actives largely listed as activators; 0.2% of 410,000 active; AID 624263, 2012; active = well fitted activation curve with a large enough effect; inconclusive = small, poorly fitted or top-dose-only effect; cell line not stated here; note: nearly all actives have a fitted effect of over 65% in size
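Stable cell line, 250 cells/well, 12 h attachment; compounds pinned at 5 concentrations, 24 h; CCCP control. Fixed with nuclear dye, primary antibodies 12 h at 10 degrees C, secondary plus cell stain; laser-scanning cytometer read.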
KB-V1 MDR tox – qHTS assay for MDR1-selective chemotherapeutics: Primary screen using the drug-selected MDR subline cells KB-V1; KB-V1 MDR cells viability, CellTiter-Glo, 72 h; Potency, µM (doses to about 46.1 µM), usual class: cytotoxic; 3.4% of 400,000 active; note: nearly all actives have a fitted effect of over 60% in size
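Cytotoxicity via CellTiter-Glo luminescence after 72 h compound exposure at 37 degrees C. Cells: drug-selected KB-V1 line, DMEM phenol-red free plus 10% FBS. Compounds tested at multiple concentrations; normalized data fitted to concentration-effect curves.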
Numbers stand for hits; . = inactive; ? = inconclusive; / = no result shown; [ ] = another dose, or the depositor's remark. Compounds with a hit are over-represented: about 6.8% of the library has one in this group of screens. Unless noted, calls come from the whole dose curve; as a rule, active = well fitted curve in the direction sought with a large enough effect; inconclusive = small, poorly fitted or top-dose-only effect, or another doubt; inactive = no such curve, though single readings can be large; an effect the other way counts as inactive or inconclusive.

SMILES	KB-3-1 cytotox	TSG101-PTAP inh	SW480 rereplic	MCF10A rerep	PINK1 modulator	KB-V1 MDR tox
Cc1ccc(-c2ccc(S(=O)(=O)N3CCN(C)CC3)cc2)cc1	.	.	.	.	.	13µM
CNC(=O)c1ccc2c(c1)N=C(C)c1cc(C)ccc1S2	18.4µM	/	/	/	.	?
CCOC(=O)/C=C/S(=O)(=O)c1ccc(NC(C)=O)cc1	14.6µM	.	2.59µM	2.31µM	.	.
COc1ccc(F)cc1-c1cc(NC(C)=O)c2ncc(-c3cc(OC)c(OC)c(OC)c3)n2c1	7.3µM	/	/	/	.	.
CCOC(=O)[C@]12CCCC=C1N(Cc1cccc3ccccc13)C(=O)[C@H](CC(=O)NCc1cccs1)C2	?	/	/	/	.	16µM
CC(Sc1nnc(-c2ccco2)n1-c1ccccc1)C(=O)NCC1CCCO1 (stereo not given)	.	.	.	.	.	21µM
COCCNC(=O)c1cc2c(c(-c3cccc(-c4cc5ccccc5o4)c3)n1)[C@H](CCO)N(S(=O)C(C)(C)C)C2 (stereo not given in full)	.	/	/	/	.	18.4µM
COc1ccc(/C=N/NC(=O)c2nc(Cl)c(Cl)c(N)c2Cl)cc1COc1ccc(F)cc1F	.	.	?	14.6µM	.	.
CCCCNc1c(-c2ccc(OC)c(Sc3ccc(OC)cc3)c2)nc2ccccn12	?	/	?	?	.	?
O=C(CCCN1C(=O)S/C(=C\C=C\c2ccccc2)C1=O)Nc1ccc(O)cc1	.	.	?	11.6µM	.	.
Cc1cc(/C=C2\C(=N)N3N=C(S(C)(=O)=O)SC3=NC2=O)c(C)n1Cc1ccccc1	.	.	?	20.6µM	.	.
CN(C)c1ncc2nc(-c3cccs3)c(=O)n(-c3ccccc3)c2n1	/	/	/	/	40µM	/
O=C(COc1ccc(Cl)cc1)Nc1ccc2nc(SCC(=O)N3CCCC3)sc2c1	/	/	/	/	.	/
CC(=O)Nc1ccc(C(=O)CSc2cc(C)c3cccc(C)c3n2)cc1	?	.	?	?	.	13µM
CCCCSc1nc2c([nH]1)c(=S)n(C)c(=O)n2C	7.3µM	.	?	?	.	1.5µM
COc1cc(C(=O)Nc2nnc(S(=O)(=O)N(C)c3ccccc3)s2)cc(OC)c1OC	/	/	/	/	.	/
O=C(CCc1nc(-c2ccc(Cl)cc2)no1)NC1CCCCC1	.	.	.	?	.	?
CCOC(=O)/C(C#N)=C1/SC(CC)C(=O)N1c1ccc(Br)cc1 (stereo not given)	.	.	.	.	.	8.2µM
O=C(CN1CCCCCCC1)Nc1ccc(Cl)cc1Cl	.	.	.	?	.	.
CC(C)NC(=O)c1ccc(C2SCC(=O)N2Cc2ccccc2)cc1 (stereo not given)	.	.	.	7.3µM	/	.
N#C/C(=C\c1c(Cl)cccc1Cl)c1nn(-c2ccccc2)c(-n2cccc2)c1C#N	.	.	.	16µM	.	.
Cc1ccc(Cn2c(=O)n(-c3cc(C)cc(C)c3)c(=O)c3oc4ccccc4c32)cc1	/	/	/	/	.	/
Cc1c(Cl)cccc1NC(=O)Nc1cnccn1	16µM	.	.	.	.	?
O=C(c1ccc([N+](=O)[O-])o1)N1CCc2ccccc21	?	.	21µM	9.2µM	.	?
Cc1cccc(C2N3CC4(C(C)C)CN2CC(C(C)C)(C3)C4=O)c1 (stereo not given)	.	/	/	/	.	?
SMILES	KB-3-1 cytotox	TSG101-PTAP inh	SW480 rereplic	MCF10A rerep	PINK1 modulator	KB-V1 MDR tox
CC1CCN(Cc2cc(=O)oc3cc(O)c(Cl)cc23)CC1	.	.	?	14.6µM	.	.
Cn1c(C(=O)N2CCN(c3ccc(Cl)cc3)CC2)cc2c(=O)[nH]c3ccccc3c21	.	.	.	?	.	.
CCc1ccc(-n2cc(-c3ccc(F)cc3)[n+]3c2SCCC3)cc1	9.2µM	.	.	.	.	.
CCN(CC(=O)Nc1ccccc1C(F)(F)F)C(=O)c1cc2c(s1)CCCCC2	.	.	.	?	.	.
O=c1c2sc(-c3ccccc3)cc2nc2n1CCC2	.	.	.	.	.	?
O=C(NCCc1ccccc1)c1cc(-c2cccc(Cl)c2)on1	.	/	/	/	.	.
COc1ccccc1OCC(=O)NCC(c1ccc(Cl)cc1)N1CCOCC1 (stereo not given)	.	/	/	/	.	.
Cc1cc(C)c(C)c(S(=O)(=O)NCC(=O)NCc2ccco2)c1C	.	.	?	.	.	18.4µM
CCN(Cc1ccccc1)c1ccc(/C=C(\C#N)c2ccccn2)cc1	.	.	.	21µM	.	?
CCCCCCCCCCCCCCCC[n+]1ccc(/C=C/c2c[nH]c3ccccc23)cc1	12µM	/	/	/	/	?
CCN1/C(=C/c2ccc3cc(C)ccc3[n+]2CC)Sc2cc(C)ccc21	?	.	.	?	?	.
COc1ccc(C(=O)N/N=C/c2ccc(SC)cc2)cc1	.	.	5.2µM	.	.	.
C=CCn1c(CNc2ccccc2)nnc1SCC(=O)N/N=C/c1ccc(O)cc1O	.	.	.	16.4µM	.	.
COc1cccc(/C=N/NC(=O)c2ccc(-c3ccccc3)cc2)c1O	5.8µM	.	?	?	.	?
CC[C@]12c3[nH]c4cc(-c5ccco5)ccc4c3CCN1C(=O)[C@@H](CC(=O)NCc1ccc(OC)c(OC)c1)C[C@@H]2C(=O)N1CCN(C(=O)c2ccco2)CC1	.	.	4.11µM	.	.	.
COc1ccc(C(=O)N/N=C(\Cc2ncc[nH]2)c2ccccc2)cc1	.	.	9.2µM	?	.	?
Cc1ccc(-c2nc(N3CCOCC3)sc2C(=O)N2CCOCC2)cc1	.	.	.	.	.	.
COC(=O)c1c(C)oc2ccc(N(C(=O)c3ccncc3)S(=O)(=O)c3ccccc3)cc12	?	.	.	.	.	.
Cc1ccccc1-n1c(=O)[nH]c(=O)c2c(N)c(C(=O)c3ccc(Cl)cc3)sc21	.	.	.	.	.	.
COc1cccc(CNC(=O)c2ccc(CN3CC(=O)N4CCCCC4C3=O)cc2)c1 (stereo not given)	/	/	/	/	.	/
COc1ccc(Cl)cc1NC(=O)CN(C)CC(=O)N1CC(=O)Nc2ccccc21	.	.	.	?	.	.
COc1ccc(-n2c(SCC(=O)Nc3cc(C)on3)nc3c(c2=O)SCC3)cc1	.	.	.	.	.	.
CCOc1ccc(-n2c(-c3ccc(Br)cc3)c[n+]3c2CCCCC3)cc1	?	.	.	?	?	.
COc1ccc(NC(=S)Nc2ccc3nc(C)c(C)nc3c2)cc1	.	.	.	.	.	.
